Test results from the supplement of paper PMC4466140.

B1: unnamed (peptide)
chain: LSKRLPLRFPEHTSS

target: AgAbp1; test: SPOT peptide array binding signal intensity (averaged, normalized) (arbitrary units (background-subtracted, floor 0; scale differs between SH3 domains)); higher = stronger binding of the SH3 domain to the peptide
Method: (§1)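 GST-tagged SH3 domains from S. cerevisiae (Sc), A. gossypii (Ag), C. albicans (Ca) and S. pombe (Sp) were incubated at 10 ug/ml overnight at 4 C on cellulose SPOT membranes carrying 292 synthetic 15-mer peptides mined from the S. cerevisiae proteome (cysteines replaced by serines). Binding was detected with anti-GST antibody, HRP secondary and chemiluminescence, quantified with Genespotter, and reported as normalized spot intensities averaged over biological replicates.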

Row | Binder | SPOT peptide array binding signal intensity
1 | B1 | 48

target: AgBbc1; test: as above
Method: as §1

Row | Binder | SPOT peptide array binding signal intensity
2 | B1 | 5.5

target: AgBem1-D1; test: as above
Method: as §1

Row | Binder | SPOT peptide array binding signal intensity
3 | B1 | ≤ 0

target: AgBzz1-D1; test: as above
Method: as §1

Row | Binder | SPOT peptide array binding signal intensity
4 | B1 | 9

target: AgBzz1-D2; test: as above
Method: as §1

Row | Binder | SPOT peptide array binding signal intensity
5 | B1 | 17

target: AgCyk3; test: as above
Method: as §1

Row | Binder | SPOT peptide array binding signal intensity
6 | B1 | ≤ 0

target: AgFus1; test: as above
Method: as §1

Row | Binder | SPOT peptide array binding signal intensity
7 | B1 | 102

target: AgHof1; test: as above
Method: as §1

Row | Binder | SPOT peptide array binding signal intensity
8 | B1 | 67.5

target: AgHse1; test: as above
Method: as §1

Row | Binder | SPOT peptide array binding signal intensity
9 | B1 | 234

target: AgLsb1; test: as above
Method: as §1

Row | Binder | SPOT peptide array binding signal intensity
10 | B1 | 5.5

target: AgLsb4; test: as above
Method: as §1

Row | Binder | SPOT peptide array binding signal intensity
11 | B1 | 53.5

target: AgMyo5; test: as above
Method: as §1

Row | Binder | SPOT peptide array binding signal intensity
12 | B1 | ≤ 0

target: AgNbp2; test: as above
Method: as §1

Row | Binder | SPOT peptide array binding signal intensity
13 | B1 | 10

target: AgRvs167; test: as above
Method: as §1

Row | Binder | SPOT peptide array binding signal intensity
14 | B1 | 1.33

target: AgSho1; test: as above
Method: as §1

Row | Binder | SPOT peptide array binding signal intensity
15 | B1 | 17

target: AgSla1-D1-D2; test: as above
Method: as §1

Row | Binder | SPOT peptide array binding signal intensity
16 | B1 | 2

target: AgSla1-D3; test: as above
Method: as §1

Row | Binder | SPOT peptide array binding signal intensity
17 | B1 | ≤ 0

target: CaAbp1-D1; test: as above
Method: as §1

Row | Binder | SPOT peptide array binding signal intensity
18 | B1 | 462

target: CaAbp1-D2; test: as above
Method: as §1

Row | Binder | SPOT peptide array binding signal intensity
19 | B1 | 220

target: CaBbc1; test: as above
Method: as §1

Row | Binder | SPOT peptide array binding signal intensity
20 | B1 | 27.2

target: CaBem1-D1; test: as above
Method: as §1

Row | Binder | SPOT peptide array binding signal intensity
21 | B1 | 10

target: CaBzz1-D1; test: as above
Method: as §1

Row | Binder | SPOT peptide array binding signal intensity
22 | B1 | 22

target: CaBzz1-D2; test: as above
Method: as §1

Row | Binder | SPOT peptide array binding signal intensity
23 | B1 | 60.8

target: CaCyk3; test: as above
Method: as §1

Row | Binder | SPOT peptide array binding signal intensity
24 | B1 | 4

target: CaFus1; test: as above
Method: as §1

Row | Binder | SPOT peptide array binding signal intensity
25 | B1 | 402

target: CaHof1; test: as above
Method: as §1

Row | Binder | SPOT peptide array binding signal intensity
26 | B1 | 0.75

target: CaHse1; test: as above
Method: as §1

Row | Binder | SPOT peptide array binding signal intensity
27 | B1 | 81

target: CaLsb1; test: as above
Method: as §1

Row | Binder | SPOT peptide array binding signal intensity
28 | B1 | 1

target: CaLsb4; test: as above
Method: as §1

Row | Binder | SPOT peptide array binding signal intensity
29 | B1 | 136

target: CaMyo5; test: as above
Method: as §1

Row | Binder | SPOT peptide array binding signal intensity
30 | B1 | ≤ 0

target: CaNbp2; test: as above
Method: as §1

Row | Binder | SPOT peptide array binding signal intensity
31 | B1 | 63.5

target: CaRvs167; test: as above
Method: as §1

Row | Binder | SPOT peptide array binding signal intensity
32 | B1 | 15.2

target: CaRvs167-3; test: as above
Method: as §1

Row | Binder | SPOT peptide array binding signal intensity
33 | B1 | 15.8

target: CaSho1; test: as above
Method: as §1

Row | Binder | SPOT peptide array binding signal intensity
34 | B1 | 212

target: CaSla1-D1-D2; test: as above
Method: as §1

Row | Binder | SPOT peptide array binding signal intensity
35 | B1 | ≤ 0

target: CaSla1-D3; test: as above
Method: as §1

Row | Binder | SPOT peptide array binding signal intensity
36 | B1 | 1

target: ScAbp1; test: as above
Method: as §1

Row | Binder | SPOT peptide array binding signal intensity
37 | B1 | 63.5

target: ScBbc1; test: as above
Method: as §1

Row | Binder | SPOT peptide array binding signal intensity
38 | B1 | ≤ 0

target: ScBem1-D1; test: as above
Method: as §1

Row | Binder | SPOT peptide array binding signal intensity
39 | B1 | 23.5

target: ScBzz1-D1; test: as above
Method: as §1

Row | Binder | SPOT peptide array binding signal intensity
40 | B1 | 10.5

target: ScBzz1-D2; test: as above
Method: as §1

Row | Binder | SPOT peptide array binding signal intensity
41 | B1 | 17

target: ScCyk3; test: as above
Method: as §1

Row | Binder | SPOT peptide array binding signal intensity
42 | B1 | 61

target: ScFus1; test: as above
Method: as §1

Row | Binder | SPOT peptide array binding signal intensity
43 | B1 | 81

target: ScHof1; test: as above
Method: as §1

Row | Binder | SPOT peptide array binding signal intensity
44 | B1 | 4.25

target: ScHse1; test: as above
Method: as §1

Row | Binder | SPOT peptide array binding signal intensity
45 | B1 | 532

target: ScLsb1; test: as above
Method: as §1

Row | Binder | SPOT peptide array binding signal intensity
46 | B1 | 4

target: ScLsb2; test: as above
Method: as §1

Row | Binder | SPOT peptide array binding signal intensity
47 | B1 | ≤ 0

target: ScLsb3; test: as above
Method: as §1

Row | Binder | SPOT peptide array binding signal intensity
48 | B1 | 492

target: ScLsb4; test: as above
Method: as §1

Row | Binder | SPOT peptide array binding signal intensity
49 | B1 | 10.5

target: ScMyo3; test: as above
Method: as §1

Row | Binder | SPOT peptide array binding signal intensity
50 | B1 | ≤ 0

target: ScMyo5; test: as above
Method: as §1

Row | Binder | SPOT peptide array binding signal intensity
51 | B1 | ≤ 0

target: ScNbp2; test: as above
Method: as §1

Row | Binder | SPOT peptide array binding signal intensity
52 | B1 | 50

target: ScPex13; test: as above
Method: as §1

Row | Binder | SPOT peptide array binding signal intensity
53 | B1 | ≤ 0

target: ScRvs167; test: as above
Method: as §1

Row | Binder | SPOT peptide array binding signal intensity
54 | B1 | 231

target: ScSho1; test: as above
Method: as §1

Row | Binder | SPOT peptide array binding signal intensity
55 | B1 | 952

target: ScSla1-D1-D2; test: as above
Method: as §1

Row | Binder | SPOT peptide array binding signal intensity
56 | B1 | 6

target: ScSla1-D3; test: as above
Method: as §1

Row | Binder | SPOT peptide array binding signal intensity
57 | B1 | 4.75

target: SpAbp1-D1; test: as above
Method: as §1

Row | Binder | SPOT peptide array binding signal intensity
58 | B1 | 228

target: SpBbc1; test: as above
Method: as §1

Row | Binder | SPOT peptide array binding signal intensity
59 | B1 | 1.5

target: SpBzz1-D1; test: as above
Method: as §1

Row | Binder | SPOT peptide array binding signal intensity
60 | B1 | 132
